Laboratory results: PMC5540273 (PLoS ONE, 2017)

Experiments:
AAK1 = details: concentration: 1 μM, replicates: in singlicate; n = 1
ABL1-nonphosphorylated = details: concentration: 1 μM, replicates: in singlicate; n = 1
ABL1-phosphorylated = details: concentration: 1 μM, replicates: in singlicate; n = 1
ABL2 = details: concentration: 1 μM, replicates: in singlicate; n = 1
YSK4 = system: T1, YSK4
T1 construct: gene MAP3K19
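Throughout, for %Inh: KINOMEscan kinase panel screen.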
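Throughout, for Kd: kd values determined as follow-up on hits from a single-replicate KINOMEscan panel screen.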

SMILES | %Inh (AAK1) | %Inh (ABL1-nonphosphorylated) | %Inh (ABL1-phosphorylated) | %Inh (ABL2) | Kd (YSK4) | Kd (ZAK)
COc1cccc(C2=C(Nc3cccc(C(=O)O)c3)C(=O)NC2=O)c1 [SB-390770] | 3% | 0% | 0% | 6% | – | –
CCn1c(-c2ccoc2)nc2cnccc21 [SB-733887] | 1% | 1% | 17% | 10% | – | –
Cc1c(Cn2c(C)nn3c(=O)cc(N4CCO[C@H](C)C4)nc23)cccc1C(F)(F)F [GSK2373690] | 0% | 0% | 2% | 24% | – | –
CCc1ccc(-c2ccc3c(c2)-c2nn(C)cc2S(=O)(=O)N3C)cc1 | 19% | 31% | 0% | 0% | – | –
CCS(=O)(=O)c1ccc(OC)c(Nc2ncc(-c3ccc(F)cc3)o2)c1.Cl [GW591947] | 4% | 0% | 0% | 0% | – | –
CCn1c(-c2nonc2N)nc2ccccc21 [SB-693162/GW549034] | 29% | 53% | 27% | 0% | 10 nM | –
O=C(Nc1n[nH]c2cc(-c3ccccc3F)ccc12)C1CC1 [SB-733371] | 9% | 46% | 21% | 9% | 200 nM | –
CN(C)c1cc(-c2ccc3c(N)n[nH]c3c2)nc(N)n1 [GSK2219329] | 10% | 0% | 0% | 0% | – | > 10000 nM
CCCC(=O)Nc1n[nH]c2ncc(-c3cccc4ccccc34)cc12 [SB-642057] | 27% | 0% | 27% | 11% | – | –
COc1cccc(-n2cnc3c(N)ncnc32)c1 [SKF-97416] | 0% | 56% | 46% | 8% | – | –
O=c1cc(N2CCOCC2)nc2n(Cc3ccc(F)c(Cl)c3)ccn12 [GSK2297099] | 24% | 0% | 0% | 0% | – | –
Cn1c(=O)c(F)c(Nc2ccc(I)cc2F)c2c(=O)n(OC[C@H](O)CO)cnc21 | 10% | 54% | 41% | 3% | – | –
Cc1nnc(-c2ccc3ncn(-c4ccc(S(C)=O)cc4)c3c2)o1 (centres unmarked) | 0% | 22% | 0% | 6% | – | –
O=C1NC(=O)C(c2ccccc2)=C1Nc1cccc(O)c1 [SB-390534] | 0% | 22% | 5% | 1% | – | –
O=C(NCc1cccs1)c1cc(C(=O)c2c(Cl)cccc2Cl)c[nH]1 [GW823670] | 0% | 18% | 27% | 0% | – | –
Nc1ncnc2c1ncn2-c1ccc(Cl)cc1 [AH2635] | 0% | 0% | 0% | 0% | – | –
Fc1cccc(CSc2nnc(-c3ccc4c(c3)CCO4)o2)c1 | 25% | 20% | 7% | 22% | – | –
COc1cc(Nc2ccnc3ccc(C(F)(F)F)cc23)cc(OC)c1OC [GW577382] | 8% | 27% | 19% | 28% | – | –
Cc1nnc(-c2ccc(C)c(-c3ccc(C(=O)O)cc3)c2)o1 [GW608005] | 0% | 0% | 0% | 0% | – | –
Cl.NS(=O)(=O)c1cccc(Nc2cc(-c3ccc(F)cc3)n[nH]2)c1 [GW824645] | 9% | 5% | 24% | 0% | – | –
COc1cc(Nc2nccc(N3CCC(NC(=O)C4COc5ccccc5O4)C3)n2)cc(OC)c1OC (centres unmarked) [GSK1379761] | 66% | 0% | 0% | 3% | – | –
COc1ccc(CNC(=O)NC2CCN(c3ccnc(Nc4ccc(F)cc4)n3)C2)cc1 (centres unmarked) [GSK1379706] | 32% | 0% | 0% | 2% | – | –
Cc1nc(N(C)[C@H]2CN(C(=O)CC#N)CC[C@H]2C)c2cc[nH]c2n1 | 0% | 1% | 2% | 1% | – | –
CCc1nc(-c2cccc(C)c2)c(-c2ccncc2)s1 | 0% | 60% | 11% | 6% | – | –
COc1cc2ncn(-c3cc(OCc4ccc(S(C)(=O)=O)cc4)c(C(N)=O)s3)c2cc1OC [GW869979] | 0% | 0% | 13% | 14% | – | –
CCC(=O)c1c(-c2ccccc2)c2cc(Cl)ccc2c(=O)n1Cc1cc(S(C)(=O)=O)n(CC(N)=O)n1 | 0% | 44% | 9% | 0% | – | –
CC(C)(C)c1ccc(C(=O)Nc2cn3cc(-c4ccccc4)ccc3n2)cc1 | 0% | 74% | 55% | 21% | – | –
FC(F)(F)c1ccc(-c2ncn(CCCN3CCOCC3)c2-c2ccncc2)cc1 [SB-217780] | 7% | 44% | 0% | 8% | – | –
Cl.c1ccc(Cn2cnc3cc(Nc4ncnc5ccccc45)ccc32)cc1 [GW272142] | 5% | 0% | 0% | 9% | – | –
